The campaign covered roughly 52,000 compounds. About 4,300 (8.3%) were called active. Many of the other results were omitted from the sample, so actives are more common in it than they were. Unmarked numbers belong to inactive results. Rule as the data show it: active = survival mostly below about 52% (no sharp cut-off); inactive = mostly above about 56%.
The molecules below were run on DeltatarO mutant (assay: S. aureus survival, RN4220 and DeltatarO strains – OD600, teichoic acid synthesis inhibitors, primary screen (AID 463173)). Conditions: S. aureus RN4220 wild type/DeltatarO growth, OD600, 18 h, active compounds read low, screened at 18.75 µg/mL (by protocol).

SMILES | survival
CCOc1ccc(C(=O)Nc2ccc3oc(-c4cccc5ccccc45)nc3c2)cc1 | 60% (active)
Cc1ccc(SCc2nc(-c3ccc(C(=O)NCc4ccc(Cl)cc4)cc3)oc2C)cc1 | 76%
CC(=O)c1ccc(NS(=O)(=O)c2cnc(N)nc2)cc1 | 6% (active)
COc1cccc(-c2cn3c(n2)sc2cc(C(=O)NCCCc4ccccc4)ccc23)c1 | 54%
CCC(Sc1nc2nccnc2c(=O)n1Cc1ccc(C)cc1)C(=O)NC1CCCCC1 (stereo not drawn) | 39% (active)
CCc1ccc(NS(=O)(=O)c2ccc3[nH]cc(C(=O)NCc4ccc(C)cc4)c(=O)c3c2)cc1 | 65%
CCOc1ccc(NC(=O)CN2CCSc3ccc(S(=O)(=O)N4CCCC4)cc32)cc1 | 76%
Cc1cc(C)n(-c2nc3cc(Cl)ccc3nc2N2CCN(c3ccccc3F)CC2)n1 | 98%
Cc1ccccc1NC(=O)C(=O)NCC(c1ccc2c(c1)OCO2)N1CCN(c2ccccc2)CC1 (stereo not drawn) | 73%
C[N+](C)(C)CCNC(=O)c1ccc(/C=N/O)nc1 | 81%
O=C(NC1CCCCC1)C(c1cccs1)N(Cc1ccco1)C(=O)C1COc2ccccc2O1 (stereo not drawn) | 96%
COC(=O)C1=CNC=C(C(=O)OC)C1c1ccc(Cl)cc1 | 88%
CN(C)S(=O)(=O)N(CC(=O)NCCSc1ccc(Cl)cc1)c1ccccc1 | 50%
CN1C(=O)/C(=C/c2cccs2)SC1=S | 113%
Cc1oc(-c2ccc(C(=O)NCCc3ccc(Cl)cc3)cc2)nc1CSc1ccccc1 | 83%
Cc1ccc(CNS(=O)(=O)c2ccc3c(c2)CCN3S(C)(=O)=O)cc1 | 94%
CN(Cc1ccccc1)Cn1[nH]c(=O)ccc1=O | 110%
COc1ccc(CNC(=O)c2ccc(-c3nc(CSc4ccccc4)c(C)o3)cc2)c(OC)c1 | 85%
Cc1ccc(Cn2c(=O)n(-c3ccc(C)c(C)c3)c(=O)c3c(C)c(C)sc32)cc1 | 71%
COc1ccc(-c2noc(CSc3nnc(C)n3-c3ccc(C)cc3)n2)cc1OC | 59%
CC1=C(C(=O)Nc2ccc(C)cc2C)C(c2ccc(Br)cc2)n2ncc(C(=O)Nc3cccc(C)c3)c2N1 (stereo not drawn) | 128%
Cc1ccccc1C(=O)Nc1ccc(OCc2cc(=O)n3cccc(C)c3n2)cc1 | 88%

SMILES | survival
COc1cccc(-c2nc(CSCC(=O)NCCc3ccc(Cl)cc3)c(C)o2)c1 | -4% (active)
CCS(=O)(=O)N1CCC(n2c(C(F)(F)F)nc3cccnc32)CC1 | 76%
Cc1nc2cc(-c3ccccc3)nn2c(C)c1CCC(=O)NCCc1ccccc1 | 54%
COc1cccc(NC(=O)/C(C#N)=C\c2cn(Cc3ccc(Cl)cc3)c3ccccc23)c1 | 77%
Cc1ccc2nc(-c3ccsc3)c(Nc3ccc(Cl)cc3)n2c1 | 73%
Cc1nn(C(C)(C)C)c(OC(=O)c2c(F)cccc2F)c1Sc1ccccc1 | 127%
CCOc1ccc2nc(N3CCCC(C(=O)Nc4ccccc4CC)C3)sc2c1 (stereo not drawn) | 95%
Cc1ccccc1CN1c2ccccc2-c2nc(SCC(=O)c3ccccc3)ncc2S1(=O)=O | 102%
Cn1cc(CCCC(=O)NCc2ccccc2Cl)c2ccccc21 | 75%
CCN1c2ccccc2-c2nc(SCC(=O)Nc3c(C)cc(C)cc3C)ncc2S1(=O)=O | 102%
CCCCN(CCCNC(=O)c1c(C)oc2nc[nH]c(=O)c12)Cc1ccccc1 | 53% (active)
CC(C)Oc1ccc(C(=O)N(Cc2ccc(N(C)C)cc2)C2CCS(=O)(=O)C2)cc1 (stereo not drawn) | 54%
CCN1/C(=C\C(=O)C2CC2)Sc2ccccc21 | 81%
Cc1cc(C)cc(NC(=O)C2CCN(S(=O)(=O)c3cn(C)cn3)CC2)c1 | 98%
COc1cc(-c2noc(-c3ccc(N4CCOCC4)c([N+](=O)[O-])c3)n2)cc(OC)c1OC | 66%
CCOC(=O)c1cnc2c(Cl)c(Cl)ccc2c1Nc1ccc(N(C)C)cc1 | 80%
CCOc1ccc(NC(=O)Cn2nc3c(cc2=O)CC(C)CC3)cc1 (stereo not drawn) | 98%
CC(=O)Nc1ccc(S(=O)(=O)Nc2ccc(-c3cn4c(C)csc4n3)cc2)cc1 | 89%
COc1cc(OC)c(NC(=O)c2cnn(-c3ccccc3)c2-n2cccc2)cc1Cl | 84%
Cc1ccc(-n2nc(C)c3nc(CCC(=O)Nc4cccc(F)c4)c(=O)n(C)c32)cc1 | -5% (active)
CCC(=O)N1CCc2cc(CNC(=O)c3ccc(F)cc3)ccc21 | 73%
Cc1cc(C)c(OCC(=O)Nc2cccc(-c3nc4ncccc4o3)c2)c(Br)c1 | 4% (active)

SMILES | survival
Cc1ccc(NC(=O)c2cc3c(=O)[nH]c4ccccc4c3n2C)cc1F | 83%
Cc1ccc(C(=O)Nc2ccc(-c3nc4ccccc4o3)cc2)cc1Cl | 68%
COc1ccc(NC(=O)Cn2c(=O)n(-c3ccc(C)c(C)c3)c(=O)c3c4c(sc32)CCCCC4)cc1Cl | 76%
CN(Cc1ccccc1)C(=O)CSc1nc(-c2ccc(F)cc2)cc(C(F)(F)F)n1 | 31% (active)
CC(C)c1ccccc1NC(=O)c1cccs1 | 61%
CN1CCN(C(CNC(=O)C(=O)Nc2cccc(Cl)c2)c2ccc3c(c2)OCO3)CC1 (stereo not drawn) | 86%
COc1ccc(-c2cn3nc(N4CCCC(C(=O)Nc5cc(C)cc(C)c5)C4)sc3n2)cc1 (stereo not drawn) | 75%
COC(=O)c1cc(NC(=O)Cn2ncc3c([nH]c4ccccc43)c2=O)cc(C(=O)OC)c1 | 66%
CCc1ccc2oc(C(=O)NCc3ccccc3)cc(=O)c2c1 | 66%
COc1ccc(C(C#N)N2N=C(C)CC2c2ccccc2)cc1OC (stereo not drawn) | 108%
Cc1ccc(-c2nc(CS(=O)(=O)CC(=O)NCCc3ccccc3)c(C)o2)cc1 | 100%
CCOC(=O)c1cnn(-c2ccc(C(=O)Nc3cccc(C(C)=O)c3)cc2)c1N | 55%
O=C(Nc1ccc(CN2CCCCC2)cc1)c1cccnc1Cl | 71%
O=c1ccc2cc(S(=O)(=O)Nc3ccc(F)c(Cl)c3)ccc2[nH]1 | 89%
CCOc1ccccc1NC(=O)c1cc2c(Cl)nc3ccccc3c2s1 | 41% (active)
COc1ccc2c(c1)CC(C(=O)NCCCN1CCN(c3ccccc3F)CC1)CO2 (stereo not drawn) | 87%
Cc1ccc(Nc2nc(C(=O)N3CCC(C)CC3)cs2)cc1 | 91%
Cc1cc(Nc2ccccc2C)n2nc(Cc3ccc(Cl)cc3)nc2n1 | 64%
Cc1cc2c(=O)c(C(=O)c3ccncc3)cn(CC(=O)Nc3cccc(C)c3C)c2cc1C | 94%
CC(=O)c1ccc(NC(=O)CCc2c(C)nn(-c3ccc4nncn4n3)c2C)cc1 | 91%
Cc1cccc(NC(=O)CSc2nnc3scc(-c4ccccc4)n23)c1 | 40% (active)
Cc1ccc(CN(C(=O)COc2ccc([N+](=O)[O-])cc2)c2ccccn2)o1 | 62% (active)

SMILES | survival
CCOC(=O)c1cnc(NCc2ccc(OC)cc2OC)c2ccccc12 | 86%
O=C(c1ccco1)N1CCN(c2ncnc3sc4c(c23)CCC4)CC1 | 36% (active)
CCN(CC)C(=O)N1CCN(C(=O)N(CC)CC)CC1 | 79%
Cn1nc(C(=O)NCc2ccccc2)c2c1-c1ccccc1S(=O)(=O)C2 | 85%
Cc1nc2c3ccccc3nc(NNC(=O)CCC(=O)O)n2n1 | 94%
CN(C)c1ccc(CNC(=O)CCC(=O)N2Cc3ccccc3Oc3ncccc32)cc1 | 83%
CC1CCC2C(C1)Nc1c(C(=O)O)cccc1C2(C)C (stereo not drawn) | 40% (active)
Cc1ccc(C(=O)Nc2nnc(S(=O)(=O)N3CCN(c4ccc(F)cc4)CC3)s2)cc1 | 56%
Cc1cc2oc(C(=O)Nc3sc4c(c3C(=O)NCc3ccccc3)CCCC4)cc(=O)c2cc1C | 39% (active)
COc1cccc(-c2nc(S(=O)(=O)c3ccc(C)cc3)c(N3CCCCCC3)o2)c1 | 55%
O=C(c1ccc2c(c1)N(Cc1cccc(F)c1)C(=O)c1ccccc1S2)N1CCCC1 | 88%
COc1cc(-c2cc3n(C)c(C)c(CCC(=O)NC4CCC(C)CC4)c(=O)n3n2)cc(OC)c1OC (stereo not drawn) | 101%
CCOc1ccc(CNC(=O)CCCn2c(=O)c3cccn3c3cccnc32)cc1 | 120%
COc1ccc(C)cc1NS(=O)(=O)c1ccc2c(c1)[C@H]1C=CC[C@H]1[C@@H](c1cccc(Cl)c1)N2 | 57%
COc1cccc(C(=O)NCCc2csc(-c3cccc(F)c3)n2)c1OC | 75%
COc1ccc(OC)c(NC(=O)C2=C(C)C(=O)OC23CCN(C(C)C)CC3)c1 | 32% (active)
COc1ccc(NCc2cccn2-c2nnc(N3CCCCCC3)s2)cc1 | 71%
CCc1ccccc1NC(=O)Nc1ccc2snnc2c1 | 41% (active)
CC(=O)c1ccc(NC(=O)COc2ccccc2-c2nc(-c3ccccc3)no2)cc1 | 48%
COc1ccc(C2C(C(=O)Nc3ccccc3)=C(C)Nc3nc(-c4ccccc4)nn32)c(OC)c1 (stereo not drawn) | 82%
CCN(CC)c1cc(C)c2cc(NC(=O)c3ccccc3OC)ccc2n1 | 7% (active)
CCS(=O)(=O)N1CCc2cc(C(=O)Nc3cc(Cl)ccc3C)ccc21 | 72%
